Assay outcomes deposited in PubChem BioAssay by Johns Hopkins Ion Channel Center.
KCNQ2 inh: inhibitors of rat KCNQ2 potassium channel; O88943; CHO-K1 KCNQ2, FluxOR thallium flux, 20 min; hits give low values; B-score at 10 µM; 1.1% of 310,000 active;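 active = fluorescence ratio B-score at most minus 3 library SDs, with starting brightness B-score within 2 library SDs, cut at about -5.5 in these data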
KCNQ2 pot: potentiators of rat KCNQ2 potassium channel. O88943. 0.54% of 310,000 active. B-score at 10 µM. AID 2239. CHO-K1 KCNQ2, FluxOR thallium flux fluorescence; hits give high values;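 active = fluorescence ratio B-score at least 3 SD of library B-scores, with initial fluorescence B-score within 3 of them, cut at about 5.3 in these data; same plate scores as AID 2156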;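 also: B-score of peak minus minimum over baseline fluorescence ratio after K+ and Tl+ stimulus; positive B-score means potentiation of KCNQ2 with more thallium influx and brighter signal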
KCNQ2 inh conf: confirmation of rat KCNQ2 potassium channel inhibitors; shares compounds with KCNQ2 inh; KCNQ2-expressing cells, thallium flux, inhibition; hits give low values; activity change, negative = inhibition, % at 10 µM; 57% of 1,000 active;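 also: 0% = vehicle wells and values are ratio percent relative to vehicle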
KCNQ1 spec: selectivity of KCNQ2 inhibitors against human KCNQ1; shares compounds with KCNQ2 inh; KCNQ1-expressing cells, FluxOR thallium flux fluorescence; hits give low values; activity change, negative = inhibition, % at 10 µM; 15% of 1,000 active; AID 493026;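 active = activity change at least 3 SD of negative controls below their mean in both duplicate wells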;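 also: CHO cells stably transfected with KCNQ1 and depolarized by potassium stimulus; peak minus minimum fluorescence over baseline after thallium addition; 0% = vehicle negative control and -100% = blank without thallium stimulus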
CHO parental ctr: counter-screen for KCNQ2 inhibitors: effect in parental CHO cells | shares compounds with KCNQ2 inh | thallium flux counter-screen; hits give low values | activity change, % at 10 µM | 14% of 1,000 active | AID 493029;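 also: 0% = vehicle negative controls with stimulus buffer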
KCNQ2 patch conf: confirmation of rat KCNQ2 potassium channel inhibitors; KCNQ2-expressing cells, automated patch clamp current; shares compounds with KCNQ2 inh; 49% of 550 active; calls only at 10 µM
* = called active by the depositor. Only some compounds are listed: those with a hit (about 1.6% of all), similar ones and a draw of the others. Unless noted, no rule for the calls is given here.

What do the screens show for `CN(C)S(=O)(=O)c1ccc(N2CCCC2)c(C(=O)NNC(=O)COc2ccc(Cl)cc2)c1`?
KCNQ2 inh: -7*; KCNQ2 pot: -7; KCNQ2 inh conf: inactive; KCNQ1 spec: inactive; CHO parental ctr: inactive

What do the screens show for `O=C(COc1ccccc1-c1ccccc1)NCc1ccco1`?
KCNQ2 inh: -8.5*; KCNQ2 pot: -8.5; KCNQ2 inh conf: inactive; KCNQ1 spec: inactive; CHO parental ctr: inactive

Results for CCOC(=O)N/N=C(\C)c1ccc(-n2cnnn2)cc1 ?
KCNQ2 inh: inactive

What do the screens show for `CCCCc1nc(SCCOC)c2c(=O)n(C)c(=O)n(C)c2n1`?
KCNQ2 inh: inactive; KCNQ2 pot: 2

What do the screens show for `O=C(NCc1ccccc1)c1cccc(COc2ccccc2Cl)c1`?
KCNQ2 inh: -12*; KCNQ2 pot: -12; KCNQ2 inh conf: inactive; KCNQ1 spec: inactive; CHO parental ctr: inactive

How did COc1ccc(-c2csc(NC(=S)NC(=O)c3cc4ccccc4o3)n2)cc1Br do in these assays?
KCNQ2 inh: inactive; KCNQ2 pot: 2.8

Results for CCOc1ccc(N(CC(=O)N2CC=C(c3ccccc3)CC2)S(=O)(=O)c2c(C)noc2C)cc1 ?
KCNQ2 inh: -8.6*; KCNQ2 pot: -8.6; KCNQ2 inh conf: inactive; KCNQ1 spec: inactive; CHO parental ctr: inactive

How did COc1ccc(OC)c(NC(=O)C2CCCC2)c1 do in these assays?
KCNQ2 inh: inactive; KCNQ2 pot: 2.4

What do the screens show for `CCc1sc(C(=O)Nc2ccccc2N2CCOCC2)cc1C`?
KCNQ2 inh: -7.3*; KCNQ2 pot: -7.3; KCNQ2 inh conf: -18%*; KCNQ1 spec: inactive; CHO parental ctr: inactive

How did Clc1ccc(/C=C/c2nc3ccccc3[nH]2)cc1 do in these assays?
KCNQ2 inh: inactive

How did COC(=O)C1CN(C(=O)COc2ccccc2C)c2ccccc2O1 (configuration not stated) do in these assays?
KCNQ2 inh: inactive

What do the screens show for `COc1ccc(C)cc1NC(=O)CCNC(=O)c1ccco1`?
KCNQ2 inh: inactive; KCNQ2 pot: 0.11

What do the screens show for `COC(=O)C1=NNC2(C)C(=O)N(c3ccc(C)cc3)C(=O)C12` (configuration not stated)?
KCNQ2 inh: inactive; KCNQ2 pot: 0.45

Results for O=C(N/N=C/C(Br)=C\c1ccccc1)c1cccs1 ?
KCNQ2 inh: inactive

How did COc1ccc(CN(CCC(c2ccccc2)c2ccco2)C(=O)c2ccco2)cc1 (configuration not stated) do in these assays?
KCNQ2 inh: -6.7*; KCNQ2 pot: -6.7; KCNQ2 inh conf: -38%*; KCNQ1 spec: -43%*; CHO parental ctr: -36%*; KCNQ2 patch conf: inactive

How did Cc1ccc(NC(=O)CS(=O)CC(=O)N(c2ccc(C)cc2)C(C)C(=O)NC2CCCCC2)cc1 (configuration not stated) do in these assays?
KCNQ2 inh: inactive

Results for O=C(Nc1ccccc1C(=O)O)c1cc(S(=O)(=O)Nc2ccccc2)ccc1Cl ?
KCNQ2 inh: inactive

What do the screens show for `O=C(NCCn1cc(SCc2ccccc2)c2ccccc21)c1ccccc1F`?
KCNQ2 inh: -8.2*; KCNQ2 pot: -8.2; KCNQ2 inh conf: inactive; KCNQ1 spec: inactive; CHO parental ctr: inactive

Results for CN(C)C(=O)CN1CCN(Cc2cn(C)nc2-c2ccc3c(c2)OCCO3)CC1 ?
KCNQ2 inh: inactive

Results for CC(=O)Nc1ccc(S(=O)(=O)N[C@@H](C)C(=O)OCc2ccc(Cl)cc2)cc1 ?
KCNQ2 inh: inactive; KCNQ2 pot: 0.03

Results for CCOc1cnn(-c2cc(Oc3ccc(C)cc3)ncn2)c(=O)c1Cl ?
KCNQ2 inh: inactive; KCNQ2 pot: 0.83

Results for CCCCCCCCC(=O)O ?
KCNQ2 inh: inactive; KCNQ2 pot: 0.64

Results for Cc1cc(C)c(Cn2c3ccccc3c3cnn(CC(=O)NCCN4CCOCC4)c(=O)c32)c(C)c1 ?
KCNQ2 inh: inactive; KCNQ2 pot: 1.6
